# GIRK2 act: GIRK2 channel activators by thallium flux | P48051 | HEK293 GIRK2/NPY4 cells, thallium flux fluorescence | activation (% efficacy), % for hits at 37.5 µM | 34,000 tested, under 10 active | AID 1259324;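 active = primary screen hit, no activity in plain HEK293 cells, and in GIRK2-only cells above 5% efficacy rising with concentration; inactive = the rest, including fluorescent compounds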;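 also: efficacy is normalized control-subtracted fluorescence 15 s after thallium addition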
# AMPAR-TARP mod: modulates AMPAR-stargazin complexes. 3.5% of 40,000 active. HEK293 GluA2+stargazin, membrane potential dye (FDSS), glutamate EC50; hits were called plate by plate, in both directions. calls only at 30 µM. AID 1259245. O88602+P19491;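 active = any of four per-well response measures lying three or more SD from its plate-wide compound average, in either direction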
# Target sequence (O88602 whole entry, looked up): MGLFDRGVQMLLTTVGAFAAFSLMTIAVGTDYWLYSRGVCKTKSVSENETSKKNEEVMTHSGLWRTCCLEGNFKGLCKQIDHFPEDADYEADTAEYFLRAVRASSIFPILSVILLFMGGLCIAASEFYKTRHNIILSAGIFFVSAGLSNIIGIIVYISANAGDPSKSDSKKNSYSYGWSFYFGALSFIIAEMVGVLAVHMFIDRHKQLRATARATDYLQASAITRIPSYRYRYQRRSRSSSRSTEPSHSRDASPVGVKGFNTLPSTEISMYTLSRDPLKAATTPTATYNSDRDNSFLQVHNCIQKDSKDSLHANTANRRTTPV
# Target sequence (P19491 whole entry, looked up): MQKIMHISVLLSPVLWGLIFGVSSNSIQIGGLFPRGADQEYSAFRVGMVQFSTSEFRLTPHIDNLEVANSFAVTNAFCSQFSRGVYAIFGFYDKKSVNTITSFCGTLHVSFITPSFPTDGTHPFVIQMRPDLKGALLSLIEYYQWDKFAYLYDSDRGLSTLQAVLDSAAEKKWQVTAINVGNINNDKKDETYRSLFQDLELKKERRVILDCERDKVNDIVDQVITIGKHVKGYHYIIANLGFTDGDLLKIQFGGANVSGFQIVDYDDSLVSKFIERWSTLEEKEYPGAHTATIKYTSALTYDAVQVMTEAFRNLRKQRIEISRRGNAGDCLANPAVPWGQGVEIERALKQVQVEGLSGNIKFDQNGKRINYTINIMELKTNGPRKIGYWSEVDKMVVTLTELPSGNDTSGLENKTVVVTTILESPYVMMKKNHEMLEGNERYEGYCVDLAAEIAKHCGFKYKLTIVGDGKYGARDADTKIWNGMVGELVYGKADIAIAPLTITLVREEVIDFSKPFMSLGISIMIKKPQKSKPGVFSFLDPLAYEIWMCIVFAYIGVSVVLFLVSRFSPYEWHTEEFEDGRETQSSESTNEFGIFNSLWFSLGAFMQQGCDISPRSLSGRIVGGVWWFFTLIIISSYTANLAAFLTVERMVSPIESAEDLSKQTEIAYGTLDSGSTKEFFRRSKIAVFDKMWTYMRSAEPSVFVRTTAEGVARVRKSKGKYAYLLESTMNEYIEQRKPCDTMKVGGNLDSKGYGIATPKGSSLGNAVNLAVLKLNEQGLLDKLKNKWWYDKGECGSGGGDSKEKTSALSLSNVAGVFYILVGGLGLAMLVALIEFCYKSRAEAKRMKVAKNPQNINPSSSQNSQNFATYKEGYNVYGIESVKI
# * marks the source's active call; other numbers are inactive results; i = inactive; . = no result shown; + = active, no number; ! = not confirmed by another sample. The full list was thinned out, with hits kept by preference.
SMILES,GIRK2 act,AMPAR-TARP mod
O=C(C1CC1)N1CCN(c2ccc(-c3ccc(Cl)cc3)nn2)CC1,i,i
O=C(O)CCN1CCN(Cc2ccc(Cl)cc2)CC1,i,+
O=C(CSc1nc(=O)n(Cc2ccco2)c2c1CCC2)NC1CCCCC1,i,i
Cc1cc(-c2nnc(NC(=O)c3ccc(S(=O)(=O)N(C)C)cc3)o2)nn1C,i,+
COc1ccc(C)cc1S(=O)(=O)Nc1ccc2c(c1)N(C(=O)C(C)(C)C)CC2,i,i
CCNc1nc2c(c(=O)n(C)c(=O)n2C)n1CCCOc1ccccc1,i,i
N#C/C(=C\c1cccnc1)c1nc2ccccc2s1,.,+
COc1cn(CC(=O)NC2CCCC2)c(CSc2ccc(C)cc2)cc1=O,i,i
COCC(C)(O)CNC(=O)c1cccn(C)c1=O (centres undefined),i,+
Cn1c(=O)[nH]c(=O)c2c1nc(N1CCc3ccccc3C1)n2CC(=O)O,.,i
O=C1Nc2ccccc2Oc2ccc(NS(=O)(=O)C3CCCCC3)cc21,.,+
CCc1nc(-n2nc(C)cc2N)c2c3c(sc2n1)CCC3,i,+
O=C(CCc1csc(NC(=O)c2ccc[nH]c2=O)n1)NCc1ccc(F)cc1,i,+
CC(C(=O)N1CCCC1)c1ccc([N+](=O)[O-])cc1 (centres undefined),.,i
O=C(CSc1ccc(NC(=O)c2cccs2)nn1)Nc1ccc(C(F)(F)F)cc1,i,i
CS(=O)(=O)c1ccc2nc(NC(=O)c3ccc(=O)n(Cc4c(F)cccc4Cl)c3)sc2c1,i,i
COc1ccc(C(=O)NNC(=O)c2ccc(=O)n(Cc3ccccc3)c2)c(OC)c1,i,+
O=C(C1=COCCO1)N(CCN1CCOCC1)c1nc2ccccc2s1,.,i
CC(C)(C)NC(=O)N1CCC(CNC(=O)Nc2ccc3c(c2)OCO3)CC1,i,i
O=C(c1ccccc1)c1ccc(OCC(O)CNc2ccc(F)cc2)cc1 (centres undefined),i,+
COc1ccc(NC(=O)c2ccc(SC)cc2OC)c(C)c1,.,i
CCOC(=O)N1CCN(C(=O)CSc2ccnc3c2c(=O)n(C)c(=O)n3C)CC1,.,+
COC(=O)N1CCC(CNC(=O)CCc2ccccc2)CC1,i,+
COCCn1c(NC(=O)Nc2c(F)cccc2F)c2ccccc2nc1=O,i,i
Cc1ccccc1OCCCn1c(C(C)NC(=O)c2ccco2)nc2ccccc21 (centres undefined),i,.
SMILES,GIRK2 act,AMPAR-TARP mod
COc1ccc(S(=O)(=O)NCC(C)(O)CCSC)cc1Cl (centres undefined),i,+
Cc1cc(NC(=O)c2c(F)cccc2F)n(-c2nc3c(cnn3-c3ccc(C)c(C)c3)c(=O)[nH]2)n1,i,+
Cc1cc(C)n(-c2ccc(=O)n(CCNC(=O)c3cccc(C(F)(F)F)c3)n2)n1,i,.
Cn1c(=O)c2cc(C(=O)NCCc3ccccc3)sc2n(C)c1=O,i,i
Cc1ccc(CNC(=O)CSc2nnc(-c3ccncc3)o2)cc1,i,i
Cc1ccc(S(=O)(=O)N2CCC(C(=O)Nc3nc(-c4cccs4)cs3)CC2)cc1,i,i
O=C(C1=COCCO1)N(CCN1CCOCC1)c1nc2c(F)cccc2s1,i,+
CCCNC(=O)Cn1nc2c(c1NC(=O)CCc1ccc(OC)cc1)CSC2,i,+
O=S(=O)(NCCOc1ccc(-c2ccc(F)cc2)nn1)c1ccc(Cl)cc1,i,i
O=C(NCC(c1ccc(F)cc1)N1CCOCC1)C1CCCCC1 (centres undefined),.,+
O=C(c1ccccc1)N1N=C(c2ccc(NS(=O)(=O)c3ccccc3)cc2)CC1c1ccco1 (centres undefined),i,i
Cc1ccc([N+](=O)[O-])cc1NC(=O)c1ccc(=O)n(Cc2ccccc2)c1,i,i
CCCCOC(=O)CCc1nc2ccccc2[nH]c1=O,.,i
COc1cc([N+](=O)[O-])cc2cc(C(=O)NC(C)c3ccccc3)c(=O)oc12 (centres undefined),i,i
N#C/C(=C\c1ccc(O)cc1)c1nc2ccccc2s1,.,i
Cc1cccc2sc(N(CCN3CCOCC3)C(=O)c3ccc([N+](=O)[O-])s3)nc12,i,i
Cc1cc(C)c(NC(=O)CSc2nccnc2N2CCSCC2)c(C)c1,i,i
COc1cccc(S(=O)(=O)NCCC(O)C2CC2)c1 (centres undefined),i,+
COc1ccccc1-c1c(C)nn2c(N3CCN(Cc4ccccc4)CC3)cc(C)nc12,i,i
COc1cccc2sc(NC(=O)c3ccc(S(=O)(=O)N(C)C4CCCC4)cc3)nc12,i,+
Cc1cc(NC(=O)c2c(F)cccc2F)n(-c2nc3c(cnn3-c3cccc(Cl)c3)c(=O)[nH]2)n1,i,i
O=C(Nc1nc(-c2ccncc2)cs1)C1CCN(S(=O)(=O)c2cccs2)CC1,.,+
CCOC(=O)CNC(=O)CSc1ccnc2c1c(=O)n(C)c(=O)n2C,i,i
O=C(Nc1ccc(F)cc1F)c1ccc(=O)n(Cc2ccc(C(F)(F)F)cc2)c1,i,+
O=C(c1csc(Nc2cccc(Cl)c2)n1)N1CCCC1,i,.
SMILES,GIRK2 act,AMPAR-TARP mod
CCOc1cn(-c2ccc(F)cc2)nc1C(=O)N1c2ccccc2CC1C (centres undefined),i,+
Cc1nc2cc(NC(=O)C3CN(c4nc5ccccc5s4)C3)ccc2s1,i,i
O=S(=O)(Nc1ccc2c(c1)OCCO2)c1c(Cl)cccc1Cl,i,i
Cc1cccc(S(=O)(=O)NCC2CCN(C(=O)Oc3ccccc3)CC2)c1,i,i
Cc1ccc(-n2ncc3c(=O)n(NC(=O)/C=C/c4ccc([N+](=O)[O-])cc4)cnc32)cc1C,.,i
Cc1oc2cc(OCC(=O)OCc3ccccc3)ccc2c(=O)c1-c1ccccc1,.,+
O=C(Cc1ccc(F)cc1)NCCC(O)c1ccccc1 (centres undefined),i,i
COc1cccc(N2CC(c3nc4ccccc4n3Cc3ccccc3)CC2=O)c1 (centres undefined),.,i
CCCC(=O)NCCOc1ccc2nnc(-c3cccc(OC)c3)n2n1,i,i
COCCNC(=O)Cn1nc2c(c1NC(=O)C(C)Oc1ccccc1)CSC2 (centres undefined),i,i
Cc1ccc2cc(CNc3ccccc3)c(=O)n(CC(=O)Nc3ccc4c(c3)OCCO4)c2c1,.,i
Cn1c(=O)c2c(SCCN3CCCC3)ccnc2n(C)c1=O,i,+
COc1ccc(-c2ccc(=O)n(CCNS(=O)(=O)c3ccc4ccccc4c3)n2)cc1,.,i
Cn1cccc1C(CNC(=O)C(=O)NC1CCCC1)N1CCCC1 (centres undefined),i,i
COc1ccc(OC)c(-c2nnc(NC(=O)c3ccnn3C)o2)c1,i,.
CC(C)(C)OC(=O)N1CCC(CO)CC1,i,i
COc1cc(S(=O)(=O)Nc2cc(Cl)ccc2O)c(OC)cc1C,i,i
COc1ccc(N2CCN(CCn3c(C)c(C)n4c5c(=O)[nH]c(=O)n(C)c5nc34)CC2)cc1,.,i
Cc1cc(C)cc(-n2ccnc(SCc3ccc([N+](=O)[O-])cc3)c2=O)c1,.,i
COc1ccc(CNC(=O)c2ccc(NC(=O)Cn3c(C)cc(C)c(C#N)c3=O)cc2)c(OC)c1,i,+!
CSCCn1c(=NC(=O)c2cc(C)no2)sc2cc3c(cc21)OCCO3,i,+
